# Measured values: PubChem BioAssay (NCATS)
# Values without a mark were called inactive. Calls follow the shape of the dose curve; as a rule, active = well fitted curve in the direction sought with a large enough effect; inconclusive = small, poorly fitted or top-dose-only effect, or another doubt; inactive = no such curve, though single readings can be large or run the other way.
# Biological target: Alpha-galactosidase (Coffea arabica) (UniProt Q42656)
# Assay: Counterscreen for Glucocerebrosidase Inhibitors: qHTS Assay for Coffee Bean alpha-Galactosidase at pH 4.5 (AID 957);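 also: plate controls were enzyme alone for no effect and no enzyme for full effect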
# Details: purified coffee bean alpha-galactosidase, fluorogenic substrate; series mostly up to 76.9 µM; activity change, negative = inhibition: at the top concentration
# In short: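 Fluorogenic qHTS at pH 4.5 (citrate buffer with Tween-20): 2 nM enzyme, 80 uM 4-MU-alpha-galactoside substrate, compound titrated 0.7 nM to 77 uM, 20 min room temperature. Glycine/NaOH stop; 4-MU read Ex 365/Em 440; Hill-equation AC50 against no-enzyme and enzyme controls.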
# Chain of Alpha-galactosidase (Coffea arabica) (Q42656 whole entry, looked up): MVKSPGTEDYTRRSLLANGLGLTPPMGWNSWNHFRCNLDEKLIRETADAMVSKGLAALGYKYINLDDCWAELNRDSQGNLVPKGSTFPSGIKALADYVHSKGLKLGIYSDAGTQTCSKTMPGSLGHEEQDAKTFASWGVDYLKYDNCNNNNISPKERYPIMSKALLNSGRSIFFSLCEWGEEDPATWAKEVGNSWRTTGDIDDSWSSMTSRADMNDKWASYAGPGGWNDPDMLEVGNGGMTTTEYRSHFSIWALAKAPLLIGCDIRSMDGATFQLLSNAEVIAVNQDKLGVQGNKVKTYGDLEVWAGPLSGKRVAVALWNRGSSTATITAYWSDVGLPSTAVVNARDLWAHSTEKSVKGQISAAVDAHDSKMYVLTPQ
row,Structure (SMILES),"activity change, negative = inhibition"
1,Cc1ccc(S(=O)(=O)NC(=O)NN2CCCCCC2)cc1,-1.24%
2,CN(C)CCC=C1c2ccccc2CCc2ccccc21,-4.09%
3,C[C@](N)(Cc1ccc(O)c(O)c1)C(=O)O,-3.19%
4,NC(=O)OCC(COC(N)=O)c1ccccc1,-1.43%
5,CN(C)CCCN1c2ccccc2Sc2ccc(Cl)cc21,-6.46%
6,NNc1nncc2ccccc12,0.127%
7,O=C1NC(=O)C(c2ccccc2)(c2ccccc2)N1,2.71%
8,O=C1c2c(O)ccc(O)c2C(=O)c2c(NCCNCCO)ccc(NCCNCCO)c21,0.232%
9,CN(C)CCC[C@@]1(c2ccc(F)cc2)OCc2cc(C#N)ccc21,0.234%
10,COc1cc(Cc2cnc(N)nc2N)cc(OC)c1OC,-1.43%
11,CN1CCC(=C2c3ccccc3C=Cc3ccccc32)CC1,-5.63%
12,O=C(C1CCCCC1)N1CC(=O)N2CCc3ccccc3C2C1 (stereo not drawn),0.17%
13,NC(=O)NO,3.22%
14,Cc1[nH]c(=O)c(C#N)cc1-c1ccncc1,2.19%
15,COc1cc2c(c(OC)c1OC)-c1ccc(OC)c(=O)cc1[C@@H](NC(C)=O)CC2,-3.14%
16,CN(C)c1nc(N(C)C)nc(N(C)C)n1,-0.867%
17,CNCCCC1c2ccccc2C=Cc2ccccc21,-0.859%
18,CC1(C)NC(=O)N(c2ccc([N+](=O)[O-])c(C(F)(F)F)c2)C1=O,-4.57%
19,Nc1nc2c(ncn2COCCO)c(=O)[nH]1,1.55%
20,Clc1ccc(C(c2ccccc2Cl)C(Cl)Cl)cc1 (stereo not drawn),-2.22%
21,NS(=O)(=O)Cc1noc2ccccc12,2.5%
22,Nc1nc(N)c2nc(-c3ccccc3)c(N)nc2n1,114%
23,N=c1nc(N2CCCCC2)cc(N)n1O,3.33%
